Compound activity: PubChem BioAssay, National Center for Advancing Translational Sciences (NCATS)
Shown are actives, neighbours in structure and some others; about 11% of the full set was active somewhere.
IMPase Li inh – qHTS Assay for Identifying the Cell-Membrane Permeable IMPase Inhibitors: Potentiation with Lithium | CHO-M1 cells, IP1 TR-FRET (IP-One), carbachol + lithium | Potency, µM (highest dose often 59.4 µM), for inactives: at the top dose activity, negative = IMPase inhibition, usual class: inhibitors | 210,000 tested, 0.35% active; active = well fitted curve in the direction sought with a large enough effect; inconclusive = small, poorly fitted or top-dose-only effect, or another doubt; inactive = no such curve, though single readings can be large; an effect the other way counts as inactive or inconclusive;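 also: IP1 builds up when IMPase is blocked and the TR-FRET signal falls; potency is read from the fitted curve at half-maximal effect; plate controls were basal vehicle for no effect and high inhibitor control for full effect; nearly all actives have a fitted effect of over 50% in size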
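Concentration–response in CHO-M1 cells, lithium-potentiated; 30 min at 37C. IP1 detected by competitive TR-FRET after 10 min lysis at RT. Hill-fitted AC50.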
HPGD block – qHTS Assay for Inhibitors of HPGD (15-Hydroxyprostaglandin Dehydrogenase) | 150,000 tested, 4.3% active | 15-hydroxyprostaglandin dehydrogenase [NAD(+)] (Homo sapiens), P15428 | Potency, µM, inactives show top-dose activity change, negative = inhibition, actives largely listed as inhibitors | purified HPGD, NADH fluorescence kinetic, PGE2 substrate; also: potency is read from the fitted curve at half-maximal effect
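20 nM HPGD preincubated 15 min at room temperature with compound in 50 mM Tris-HCl pH 8, 0.01% Tween 20. Started with 1 mM NAD+ and 30 uM prostaglandin E2; NADH fluorescence (360/450 nm) read 5 times over 30-s intervals, last minus first.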
ALDH1A1 block – qHTS Assay for Inhibitors of Aldehyde Dehydrogenase 1 (ALDH1A1); 220,000 tested, 7.3% active; Potency, µM (titrated, usually from 75.3 µM), inactives show at the highest dose activity, negative = inhibition, actives largely listed as inhibitors; AID 1030, 2008; Aldehyde dehydrogenase 1A1 (Homo sapiens), P00352; Purified ALDH1A1, NADH fluorescence, propionaldehyde substrate;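 also: potency is read from the fitted curve at half-maximal effect; plate controls were no enzyme wells and a reference inhibitor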
PNC assembly inh – High Content Assay for Compounds that inhibit the Assembly of the Perinucleolar Compartment; activity change (PNC), negative = inhibition, % at 10 µM; PC3M PTB-GFP, PNC prevalence imaging, 16 h; stronger effect = lower value; 140,000 tested, 3.1% active;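 active = readout at or below -70, meaning at least 70% loss of cells showing the perinucleolar compartment, a nuclear body marking cancer cells; inconclusive = readout between -30 and a set limit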;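 also: plate controls were DMSO wells for no effect and camptothecin positive control wells for full effect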
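Read-out is percentage of cells bearing a perinucleolar compartment, from automated 20x imaging of fixed, Hoechst-stained PC3M PTB-GFP cells. Cells were seeded 4 h, then exposed 16 h to compound (23 nl of library stock) in duplicate plates.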
IMPase inh – qHTS Assay for Identifying the Cell-Membrane Permeable IMPase Inhibitors; Inositol monophosphatase 1 (Rattus norvegicus), P97697; 120,000 tested, under 10 active; inhibition (IP1 accumulation), % at 46.1 µM; CHO-M1 cells, IP1 accumulation, HTRF TR-FRET ratio; AID 901, 2007; active = well fitted curve in the direction sought with a large enough effect in the signal ratio, not every such curve was filed as active; inconclusive = small, poorly fitted or top-dose-only effect, or a change in a side signal; inactive = no such curve, though single readings can be large or run the other way; the % refers to the signal ratio;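 also: cells stimulated with carbachol in lithium chloride buffer; plate controls were DMSO basal wells for no effect and reference inhibitor wells for full effect; higher means more IMPase inhibition seen as more IP1 and lower FRET ratio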
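CHO-M1 cells (CHO stably expressing M1 receptor), compound up to 46 uM final, stimulated with carbachol (50 uM as added) in buffer with 50mM LiCl, pH 7.4, 30 min at 37C. Cytosolic IP1 read by TR-FRET; AC50 from Hill fits.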
NPSR antag – qHTS Assay for Antagonists of the Neuropeptide S Receptor: cAMP Signal Transduction. Q6W5P4. CHO-NPSR cells, cAMP TR-FRET, antagonist mode. Potency, µM (series often up to 38.3 µM), for inactives: at the highest dose activity change, negative = inhibition, actives largely listed as inhibitors. 220,000 tested, 1% active; active = well fitted curve in the direction sought with a large enough effect; inconclusive = small, poorly fitted or top-dose-only effect, or another doubt; inactive = no such curve, though single readings can be large; an effect the other way counts as inactive or inconclusive; also: potency is read from the fitted curve at half-maximal effect; nearly all actives have a fitted effect of over 50% in size
Target sequence (Q6W5P4 whole entry, looked up): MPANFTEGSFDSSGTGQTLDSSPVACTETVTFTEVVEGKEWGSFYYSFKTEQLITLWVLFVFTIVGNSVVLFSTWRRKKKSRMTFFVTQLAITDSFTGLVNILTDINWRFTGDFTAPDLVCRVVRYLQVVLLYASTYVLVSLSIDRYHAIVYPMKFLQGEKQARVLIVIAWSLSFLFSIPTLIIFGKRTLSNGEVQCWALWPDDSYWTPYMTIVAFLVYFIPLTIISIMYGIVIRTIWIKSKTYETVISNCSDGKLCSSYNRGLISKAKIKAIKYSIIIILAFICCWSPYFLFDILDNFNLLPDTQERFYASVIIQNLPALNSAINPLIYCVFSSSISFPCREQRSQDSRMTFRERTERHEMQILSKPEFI
Active calls of the source: *; [ ] = dose if it differs, or a comment. Unless noted, calls follow the shape of the dose curve; as a rule, active = well fitted inhibition curve with a large enough effect (not every such curve was filed as active); inconclusive = small, poorly fitted or top-dose-only effect, or another doubt; inactive = no such curve, though single readings can be large or run the other way. Unless noted, % is scaled to controls: 0 for no effect and ±100 for the full control effect.

What do the screens show for `CC1(C)CNC(=O)c2sc(N3CCCCC3)nc2C1`?
IMPase Li inh: 28.9%[38.3 µM]; HPGD block: -13.5%; ALDH1A1 block: -6.4%; PNC assembly inh: inconclusive; IMPase inh: -5.7; NPSR antag: -1.6%[46.1 µM]

What do the screens show for `CCCc1nc2c(sc3nc4c(cc32)COC(C)(C)C4)c(=O)n1CCN(C)C`?
IMPase Li inh: 7.0%; ALDH1A1 block: inconclusive; NPSR antag: 12.2%

What do the screens show for `COc1cc(/C=C2\C(=O)ON=C2c2ccccc2)cc(Cl)c1O`?
IMPase Li inh: 13.2%; ALDH1A1 block: inconclusive; NPSR antag: 7.94µM*

Results for COC(=O)N/N=C/c1ccc(-c2ccc(C)c(Cl)c2)o1 ?
IMPase Li inh: -9.0%; HPGD block: 14.1µM*; ALDH1A1 block: -11.3%; PNC assembly inh: 3.3; IMPase inh: 14.4; NPSR antag: 7.6%[46.1 µM]

What do the screens show for `Cc1[nH]n(-c2cccc3ccccc23)c(=O)c1/C=N/c1sc2c(c1C#N)CCC2`?
IMPase Li inh: 5.8%[38.3 µM]; HPGD block: inconclusive; ALDH1A1 block: 5.01µM*; PNC assembly inh: 30.9; IMPase inh: 6.6; NPSR antag: 19.1%[46.1 µM]

How did CCCCOC(=O)Nc1ccccc1C(=O)N1CCCC1 do in these assays?
IMPase Li inh: -3.4%; HPGD block: -1.3%; ALDH1A1 block: inconclusive; PNC assembly inh: -113.4*; NPSR antag: 11.2%

How did CCOC(=O)c1c(C)n(OCc2ccccc2)c2ccc3c(no[n+]3[O-])c12 do in these assays?
IMPase Li inh: 30.3%[38.3 µM]; HPGD block: -16.8%; ALDH1A1 block: 4.2%; PNC assembly inh: -80.0*; IMPase inh: 9.9; NPSR antag: -27.7%[46.1 µM]

What do the screens show for `COCCn1nnnc1C(c1cc2ccc(C)cc2[nH]c1=O)N(Cc1ccco1)Cc1cccs1` (stereo not drawn)?
IMPase Li inh: 9.7%[38.3 µM]; HPGD block: -16.4%; ALDH1A1 block: 17.8µM*; PNC assembly inh: -24.1; IMPase inh: 9.2; NPSR antag: inconclusive

What do the screens show for `CCc1cccc(CC)c1NC(=S)N(CCN(C)C)C(C)c1cccnc1` (stereo not drawn)?
IMPase Li inh: -4.9%; ALDH1A1 block: 10.2%; NPSR antag: 8.7%

What do the screens show for `O=c1cc(CSc2nnnn2-c2ccccc2)nc2sccn12`?
IMPase Li inh: 7.2%; ALDH1A1 block: 12.6µM*; NPSR antag: -6.4%

How did CCn1c(=O)c(C(=O)Nc2ccccc2S(N)(=O)=O)c(O)c2ccccc21 do in these assays?
IMPase Li inh: 2.9%[38.3 µM]; HPGD block: -2.1%; ALDH1A1 block: -0.4%; PNC assembly inh: -9.7; IMPase inh: 2.5; NPSR antag: -3.7%[46.1 µM]

What do the screens show for `Cc1oc(=O)c(NC(=O)c2ccccc2)cc1C(N)=O`?
IMPase Li inh: 0.3%; ALDH1A1 block: -17.5%; NPSR antag: 2.4%

Results for CCCc1nc(SCC(=O)N2CCc3ccccc32)c2c(=O)n(C)c(=O)n(C)c2n1 ?
IMPase Li inh: 1.0%[38.3 µM]; HPGD block: -2.9%; ALDH1A1 block: 7.2%; PNC assembly inh: inconclusive; IMPase inh: -3.5; NPSR antag: -2.8%[46.1 µM]

What do the screens show for `CCOC(=O)C(C)(C)N(Cc1ccccc1C)S(=O)(=O)c1ccc(Cl)c([N+](=O)[O-])c1`?
IMPase Li inh: 7.9%; HPGD block: -5.1%; ALDH1A1 block: -8.8%; PNC assembly inh: 7.9; NPSR antag: -38.8%

Results for S=c1[nH]nc(C2CCCCC2)n1/N=C/C=C/c1ccccc1 ?
IMPase Li inh: 4.5%[38.3 µM]; HPGD block: 17.8µM*; ALDH1A1 block: 2.6%; PNC assembly inh: 63.5; IMPase inh: 4.2; NPSR antag: -19.9%[46.1 µM]

How did O=C(NCCc1ccccc1)c1cccc(N2C(=O)C3CC=CCC3C2=O)c1 (stereo not drawn) do in these assays?
IMPase Li inh: -4.2%; ALDH1A1 block: -2.2%; NPSR antag: 4.1%

Results for C=CCn1c(CNC(=O)c2ccco2)nnc1SCC(=O)N1c2ccccc2Sc2ccccc21 ?
IMPase Li inh: 54.6%[38.3 µM]; HPGD block: -10.2%; ALDH1A1 block: 0.562µM*; PNC assembly inh: -19.6; IMPase inh: 9.1; NPSR antag: -26.2%[46.1 µM]
